# High-throughput results deposited in PubChem by National Center for Advancing Translational Sciences (NCATS).
# HPGD block – qHTS Assay for Inhibitors of HPGD (15-Hydroxyprostaglandin Dehydrogenase); AID 894, 2007; 15-hydroxyprostaglandin dehydrogenase [NAD(+)] (Homo sapiens), P15428; Potency, µM, inactives show top-dose activity change, negative = inhibition, usual class: inhibitors; purified HPGD, NADH fluorescence kinetic, PGE2 substrate; hit rate 4.3% among 150,000; active = well fitted inhibition curve with a large enough effect, not every such curve was filed as active; inconclusive = small, poorly fitted or top-dose-only effect, or another doubt; inactive = no such curve, though single readings can be large or run the other way; also: potency is read from the fitted curve at half-maximal effect
# Target sequence (P15428 whole entry, looked up): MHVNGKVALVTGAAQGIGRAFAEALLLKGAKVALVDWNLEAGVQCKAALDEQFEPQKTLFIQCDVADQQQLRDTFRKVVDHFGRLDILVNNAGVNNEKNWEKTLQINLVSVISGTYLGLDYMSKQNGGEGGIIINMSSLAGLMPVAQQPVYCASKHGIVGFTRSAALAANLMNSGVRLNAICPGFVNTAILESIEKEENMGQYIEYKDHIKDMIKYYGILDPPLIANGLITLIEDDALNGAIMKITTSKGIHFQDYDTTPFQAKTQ
#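 20 nM HPGD preincubated 15 min at room temperature with compound in 50 mM Tris-HCl pH 8, 0.01% Tween 20. Started with 1 mM NAD+ and 30 uM prostaglandin E2; NADH fluorescence (360/450 nm) read 5 times over 30-s intervals, last minus first.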
# ALDH1A1 inh – qHTS Assay for Inhibitors of Aldehyde Dehydrogenase 1 (ALDH1A1); Purified ALDH1A1, NADH fluorescence, propionaldehyde substrate; Potency, µM (top dose mostly 75.3 µM), for inactives: at the top dose activity, negative = inhibition, most hits filed as inhibitors; hit rate 7.3% among 220,000; AID 1030, 2008; active = well fitted inhibition curve with a large enough effect, not every such curve was filed as active; inconclusive = small, poorly fitted or top-dose-only effect, or another doubt; inactive = no such curve, though single readings can be large or run the other way;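 also: potency is read from the fitted curve at half-maximal effect; plate controls were no enzyme wells and a reference inhibitor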
# aGal spleen mod – qHTS Assay for Inhibitors and Activators of Human alpha-Galactosidase From Spleen Homogenate; Alpha-galactosidase A (Homo sapiens), P06280; human spleen homogenate, 4MU-alpha-Gal fluorescence, 40 min; Potency, µM (doses to about 80 µM), for inactives: at the highest dose activity change, negative = inhibition, actives largely listed as inhibitors; hit rate 0.008% among 240,000;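 also: potency is read from the fitted curve at half-maximal effect; 0% = enzyme with vehicle and -100% = no enzyme basal signal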
#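 Human spleen homogenate (1 ug) was the enzyme source, with 4-methylumbelliferyl-alpha-D-galactopyranoside (1 mM final) in pH 5.0 citrate buffer with 0.01% Tween-20. Compounds were titrated; after 40 min at 37C, NaOH/glycine stop, 4-MU fluorescence read; AC50 from Hill fits.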
# PNC assembly inh – High Content Assay for Compounds that inhibit the Assembly of the Perinucleolar Compartment | PC3M PTB-GFP, PNC prevalence imaging, 16 h; hits give low values | AID 2417, 2010 | hit rate 3.1% among 140,000 | activity change (PNC), negative = inhibition, % at 10 µM;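 active = readout at or below -70, meaning at least 70% loss of cells showing the perinucleolar compartment, a nuclear body marking cancer cells; inconclusive = readout between -30 and a set limit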;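 also: plate controls were DMSO wells for no effect and camptothecin positive control wells for full effect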
#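 PC3M cells stably expressing PTB-GFP, 750–1000 cells/well, treated 16 h at 37 °C with compound (23 nl of library stock), in duplicate. After paraformaldehyde fixation and Hoechst stain, imaged at 20x; PNC prevalence scored by image analysis.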
# GLA inh pH 4.5 – qHTS Assay for Inhibitors of Human alpha-Galactosidase at pH 4.5. Alpha-galactosidase A (Homo sapiens), P06280. purified enzyme, 4-MU-alpha-Gal fluorescence, pH 4.5. activity change, negative = inhibition, % at 105 µM. 230,000 tested, under 10 active;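 also: 0% = full activity with enzyme and -100% = basal without enzyme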
# ALOX12 inhib – qHTS Assay for Inhibitors of 12-hLO (12-human lipoxygenase). Polyunsaturated fatty acid lipoxygenase ALOX12 (Homo sapiens), P18054. purified 12-hLO, xylenol orange hydroperoxide absorbance. Potency, µM (highest dose often 57.1 µM), for inactives: at the highest dose activity change, negative = inhibition, most hits filed as inhibitors. hit rate 0.12% among 150,000. AID 1452, 2008; also: potency is read from the fitted curve at half-maximal effect; nearly all actives have a fitted effect of over 55% in size
#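 Lipoxygenase turnover measured by absorbance at 573 and 405 nm after Fe-XO development. Human 12hLO 150 nM, arachidonate 40 uM, pH 7.0 Hepes buffer with detergent; 15 min compound preincubation, 30 min reaction.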
# * hit, by the source's call; ? = inconclusive; . = not tested or not shown; [ ] = another dose, or the depositor's remark. In the library only some 10% were active in any assay of this set; here they are far more common. Unless noted, calls follow the shape of the dose curve; as a rule, active = well fitted curve in the direction sought with a large enough effect; inconclusive = small, poorly fitted or top-dose-only effect, or another doubt; inactive = no such curve, though single readings can be large; an effect the other way counts as inactive or inconclusive. Unless noted, % is scaled to controls: 0 for no effect and ±100 for the full control effect.
SMILES,HPGD block,ALDH1A1 inh,aGal spleen mod,PNC assembly inh,GLA inh pH 4.5,ALOX12 inhib
NCCC[C@@H](CC(=O)N[C@@H]1CCNC[C@H]1C(=O)N[C@H](CC(=O)N[C@@H](CCC(=O)O)CC(=O)O)Cc1ccccc1)NC(=O)C[C@H](Cc1ccccc1)NC(=O)[C@@H]1CNCC[C@H]1N,-6.5%,5.3%,-4.4%,.,-8.0,3.3%
O=C(O)CC1S/C(=N/N=C/c2ccc(-c3ccc(Cl)c([N+](=O)[O-])c3)o2)NC1=O (centres undefined),.,?,14.4%,.,-6.7,.
CCOc1ccc(Cl)cc1/C=N/O,11.2µM*,6.8%,0.2%,-20.6,-7.5,-10.4%
CC(NC(=O)Cn1ccsc1=N)C12CC3CC(CC(C3)C1)C2 (centres undefined),-5.3%,-6.4%,0.7%,-6.6,-9.4,-2.2%
CC1(C)Cc2nc3sc4c(=O)n(Cc5ccccc5)cnc4c3cc2CS1,?,?,-15.1%,?,6.2,-0.4%
Cc1nc(C)c(C(=O)Nc2ccc(Oc3ccccc3)cc2)o1,-17.8%,31.6µM*,-1.4%,?,-7.8,0.3%
COc1ccc(Oc2ncc3nc(C)c(=O)n(C)c3n2)cc1,-6.7%,-1.6%,-3.5%,.,.,5.6%
Cc1c(C(=O)N2CCN(c3ccccc3)CC2)sc2ncnc(N3CCC(C)CC3)c12,-14.3%,?,-0.7%,-28.6,0.6,7.5%
COc1ccc(N=C2NN=C(c3ccc4c(c3)OCCO4)CS2)cc1,-2.7%,25.1µM*,-1.0%,29.8,-0.6,-15.5%
C/C(=C\c1ccc(Cl)cc1)C(C)(C)C(=O)O,-6.8%,-11.1%[13.5 µM],.,.,.,2.4%[11.4 µM]
CC(C)(CCC(C)(C)c1ccccc1)c1ccccc1,-2.3%,11.3%[13.5 µM],.,.,.,1.8%[11.4 µM]
CCOC(=O)C(=O)Nc1nnc(CCc2ccccc2)s1,-8.2%,-3.2%,3.3%,-100.0*,-2.9,-1.2%
Cc1cc(C)c(OCCCCNCc2ccccc2)c(Cl)c1,-3.0%,-3.1%,7.2%,32.3,-3.0,-1.1%
Cc1noc(C)c1N=Nc1ccc(Br)cc1C(=O)O,.,2.7%,-2.5%,.,-2.1,.
Cc1ccn2c(c1)nc(=S)n2C(=O)c1ccccc1,25.1µM*,?,-6.6%,3.9,-0.1,5.0%
O=C(NC(=S)Nc1nc2ccccc2s1)c1cccs1,-18.2%,3.55µM*,7.4%,-100.0*,-7.0,0.2%
CN1/C(=C\C(=O)CSc2nnc(NCc3ccccc3)s2)C(C)(C)c2ccccc21,-20.9%,-8.2%,-1.0%,27.8,-0.1,-0.1%
N/C(=N\OC(=O)c1ccc(Cl)cc1Cl)c1ccc(Cl)cc1,5.01µM*,10.6%,-0.4%,19.8,-1.2,4.8%
CCc1ccc(NC(=O)C(=O)NCCN2CCN(C(=O)c3ccco3)CC2)cc1,-10.2%,22.4µM*,-2.1%,22.0,-4.1,-15.6%
Cc1ccc(C(=O)CCNc2ccc(Br)cc2)o1,-10.4%,11.2µM*,1.6%,-22.9,9.2,-8.3%
O=S(=O)(O)c1ccc2c(c1)-c1nc-2nc2[nH]c(nc3nc(nc4[nH]c(n1)c1ccc(S(=O)(=O)O)cc41)-c1ccc(S(=O)(=O)O)cc1-3)c1ccc(S(=O)(=O)O)cc21,.,.,-9.9%,.,.,.
O=C1NN(c2ccccc2)C(=O)/C1=C/c1ccc(Sc2cccc3ccccc23)o1,17.8µM*,-5.4%,3.1%,-19.9,-4.1,0.1%
O=C(NCCCN1CCOCC1)c1ccc2c(=O)n(CCc3ccccc3)c(=O)[nH]c2c1,-7.7%,?,16.6%,-94.8*,?,2.9%
CC(=O)Oc1ccc(Cl)cc1/C=C/c1cc(OC(C)=O)c2ccccc2n1,?,?,-5.2%,?,-6.7,1.5%
COc1ccc(-c2nc3cnc(N4CCNCC4)nc3n(-c3ccccc3)c2=O)cc1,?,?,0.9%,.,.,-5.1%
